The record followed here is publication PMC5540273 (PLoS ONE, 2017).

Common to all, as to conditions: concentration: 1 μM, replicates: in singlicate; n = 1
Assay [1] has as its system PRKD3.
Assay [2] concerns PRKG1.
Assay [3] concerns PRKG2.
The test system of assay [4] is T1, PRKR.
T1 construct: gene EIF2AK2

The subject of assay [5] is PRKX.
For assay [6], the system named is PRP4.
Assay [7] deals with T2, PYK2.
T2 construct: gene PTK2B

The test system of assay [8] is QSK.
The subject of assay [9] is RAF1.
For assay [10], the system named is RET.
Assay [11] relates to RIOK1.
Assay [12] has as its system RIOK2.
Assay [13] has as its system RIOK3.
The test system of assay [14] is RIPK1.
Assay [15] has as its system RIPK2.
Assay [16] relates to RIPK4.
The test system of assay [17] is RIPK5.
Assay [18] has as its system ROCK1.
The test system of assay [19] is ROCK2.
Assay [20] deals with ROS1.

Each structure is given as a SMILES string.
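Also: KINOMEscan kinase panel screen.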

Take `COc1cccc(-c2ccc3c(NC(=O)C4CC4)n[nH]c3n2)c1` [SB-710903]: the “%Inh” value in assay [1] amounted to 0%; in assay [2] it was 0%; in assay [3], 0%; in assay [4], 0%; in assay [5] it was 0%; in assay [6], 70%. The “%Inh” value in assay [7] is 6%; in [8], 0%; in [9], 12%; in assay [10] it was 6%; in assay [11], 38%; in [12], 0%. The “%Inh” value in assay [13] stood at 0%; in [14] it was 99.5%; in [15], 15%; in assay [16] it was 27%; in assay [17], 1%; in assay [18] it was 38%. Besides, the “%Inh” value is reported as 49% in [19] and 0% in assay [20].

Turning to `CCc1ccc(-c2ccc3c(c2)-c2c(cnn2C)S(=O)(=O)N3C)cc1`, the “%Inh” value in assay [1] turned out to be 0%; in [2], 0%; in assay [3], 0%; in [4], 6%; in assay [5] it was 16%; in assay [6] it was 10%. In addition, the “%Inh” value is listed as 0% in assay [7]; 0% in assay [8]; 19% in assay [9]; 5% in [10]; 0% in [11]; 12% in [12]. Further, the “%Inh” value in assay [13] is 0%; in assay [14] it was 0%; in assay [15], 0%; in assay [16] it was 9%; in [17], 26%; in assay [18] it was 0%. The figures for the “%Inh” value in assay [19] and in assay [20] were 0% and 3%, respectively.

Regarding `O=C(Nc1n[nH]c2nc(-c3ccc(O)cc3)ccc12)C1CC1` [SB-710363], the “%Inh” value in [1] is given as 0%; in [2], 19%; in assay [3] it was 10%; in [4], 0%; in assay [5] it was 0%; in [6], 0%. Also, the “%Inh” value in [7] was determined as 26%; in [8], 17%; in assay [9], 13%; in [10], 0%; in assay [11], 47%; in assay [12] it was 0%. Further, the “%Inh” value was determined as 46% in [13]; 2% in assay [14]; 0% in [15]; 39% in assay [16]; 0% in assay [17]; 0% in assay [18]. Moreover, the “%Inh” value in assay [19] and in [20] was 0% throughout.

For `O=C(Nc1ccccc1F)NC1CCN(c2ccnc(Nc3ccc(F)cc3)n2)CC1` [GSK1379800], the “%Inh” value in assay [1] is 0%; in [2], 15%; in [3], 0%; in [4], 0%; in [5], 7%; in assay [6], 45%. Further, the “%Inh” value came out at 0% in [7]; 1% in [8]; 16% in [9]; 4% in assay [10]; 58% in [11]; 0% in [12]. The “%Inh” value in assay [13] is reported as 43%; in [14] it was 26%; in assay [15], 0%; in [16] it was 16%; in assay [17], 0%; in [18], 10%. The “%Inh” value in assay [19] came to 31%; in [20] it was 0%.

Regarding `COc1cc(Nc2nccc(N3CCC(NC(=O)c4cc5ccccc5s4)C3)n2)cc(OC)c1OC` (stereo not drawn) [GSK1379760], the “%Inh” value in assay [1] came to 0%; in assay [2], 9%; in [3], 7%; in assay [4], 8%; in [5] it was 24%; in assay [6] it was 48%. Also, the “%Inh” value was determined as 0% in assay [7]; 100% in assay [8]; 15% in [9]; 21% in [10]; 76% in [11]; 14% in assay [12]. In addition, the “%Inh” value in [13] is recorded as 53%; in assay [14] it was 24%; in assay [15], 7%; in [16], 0%; in [17], 0%; in [18], 0%. Moreover, the results for the “%Inh” value in [19] and in assay [20] were 14% and 45%, respectively.

In the case of `CC(=O)N1CCN(c2ccc(Nc3nccc(-c4sc(C(C)C)nc4-c4cccc(NS(=O)(=O)c5cccc(Cl)c5)c4)n3)cn2)CC1` [GSK1660437], the “%Inh” value came out at 100% in assay [1]; 25% in [2]; 0% in [3]; 0% in [4]; 5% in [5]; 2% in assay [6]. In addition, the “%Inh” value in assay [7] amounted to 0%; in assay [8] it was 10%; in assay [9] it was 86%; in assay [10], 54%; in assay [11], 19%; in [12], 10%. Besides, the “%Inh” value in [13] stood at 4%; in assay [14] it was 0%; in assay [15] it was 93.2%; in [16], 0%; in assay [17], 37%; in [18] it was 0%. The entries for the “%Inh” value in [19] and in assay [20] were 18% and 21%, respectively.

Turning to `O=C(Nc1cccc(-c2nn3ccccc3c2-c2ccnc(Nc3cccc(C(F)(F)F)c3)n2)c1)c1c(F)cccc1F` [GSK292658], the “%Inh” value in assay [1] was 29%; in assay [2] it was 3%; in [3], 0%; in assay [4], 0%; in [5], 8%; in assay [6] it was 5%. For the same molecule, the “%Inh” value was 0% in [7]; 2% in assay [8]; 72% in assay [9]; 73% in assay [10]; 17% in assay [11]; 6% in assay [12]. The “%Inh” value in assay [13] amounted to 0%; in assay [14], 7%; in assay [15] it was 63%; in assay [16], 0%; in assay [17], 0%; in assay [18], 0%. Moreover, the “%Inh” value in assay [19] came to 1%; in [20] it was 0%.

As to `O=c1[nH]cc(-c2ccc(N3CCOCC3)cc2)c2sc(-c3cn[nH]c3)cc12` [GSK2276055], the “%Inh” value is on record as 4% in [1]; 0% in [2]; 10% in assay [3]; 34% in assay [4]; 10% in assay [5]; 0% in assay [6]. Moreover, the “%Inh” value in assay [7] was 0%; in [8], 11%; in assay [9] it was 0%; in assay [10], 3%; in assay [11] it was 37%; in assay [12] it was 76%. Also, the “%Inh” value is recorded as 25% in assay [13]; 18% in assay [14]; 0% in assay [15]; 12% in assay [16]; 10% in assay [17]; 0% in assay [18]. In addition, the “%Inh” value in assay [19] and in assay [20] was 0% in each case.

In the case of `CC(=O)Nc1nc2cnc(Nc3cc(NC(=O)c4cccc(C5(C#N)CC5)c4Cl)ccc3C)nc2s1`, the “%Inh” value amounted to 0% in [1]; 0% in assay [2]; 0% in assay [3]; 0% in assay [4]; 19% in assay [5]; 6% in assay [6]. Also, the “%Inh” value is 20% in assay [7]; 0% in assay [8]; 99.2% in assay [9]; 99.6% in assay [10]; 15% in assay [11]; 5% in [12]. The “%Inh” value in assay [13] came to 3%; in assay [14] it was 2%; in [15] it was 0%; in [16], 0%; in [17], 15%; in assay [18] it was 5%. The “%Inh” value in [19] and in assay [20] was 0% in each case.
